# Sampled rows, rich in hits. Any-hit rate of the full collection: about 7.3%.
# Tau FP inhib – qHTS for Inhibitors of Tau Fibril Formation, Fluorescence Polarization; Microtubule-associated protein tau (Homo sapiens), P10636; K18 P301L tau heparin fibrillization, Alexa594 FP, 6 h; Potency, µM (series often up to 57.7 µM), without a hit: at the highest dose activity, negative = inhibition, most hits filed as inhibitors; actives 0.39% (n = 280,000); further: nearly all actives have a fitted effect of over 55% in size
#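 FP of Alexa 594-tau after heparin (20 uM) induction. Substrate: human K18 P301L, 15 uM unlabeled, 0.24 uM labeled. Buffer 100 mM sodium acetate pH 7. 6 hr, 37 C.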
# VP16 counter – VP16 counterscreen qHTS for inhibitors of ROR gamma transcriptional activity; Drosophila S2 Gal4-VP16 UAS-luciferase, luminescence, 20 h; Potency, µM (series often up to 53.6 µM), without a hit: top-dose activity, negative = inhibition, most hits filed as inhibitors; actives 3.5% (n = 310,000);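 further: Gal4-VP16 expression switched on by copper sulfate through the metallothionein promoter; nearly all actives have a fitted effect of over 50% in size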
# RORgamma inh – qHTS for inhibitors of ROR gamma transcriptional activity. Nuclear receptor ROR-gamma (Mus musculus), P51450. actives 5.4% (n = 310,000). Drosophila S2 Gal4-RORgamma UAS-luciferase reporter, 20 h. Potency, µM (doses to about 53.6 µM), inactives show at the highest dose activity change, negative = inhibition, most hits filed as inhibitors; further: nearly all actives have a fitted effect of over 60% in size
# Target sequence (P51450 whole entry, looked up, the tested form may be a part): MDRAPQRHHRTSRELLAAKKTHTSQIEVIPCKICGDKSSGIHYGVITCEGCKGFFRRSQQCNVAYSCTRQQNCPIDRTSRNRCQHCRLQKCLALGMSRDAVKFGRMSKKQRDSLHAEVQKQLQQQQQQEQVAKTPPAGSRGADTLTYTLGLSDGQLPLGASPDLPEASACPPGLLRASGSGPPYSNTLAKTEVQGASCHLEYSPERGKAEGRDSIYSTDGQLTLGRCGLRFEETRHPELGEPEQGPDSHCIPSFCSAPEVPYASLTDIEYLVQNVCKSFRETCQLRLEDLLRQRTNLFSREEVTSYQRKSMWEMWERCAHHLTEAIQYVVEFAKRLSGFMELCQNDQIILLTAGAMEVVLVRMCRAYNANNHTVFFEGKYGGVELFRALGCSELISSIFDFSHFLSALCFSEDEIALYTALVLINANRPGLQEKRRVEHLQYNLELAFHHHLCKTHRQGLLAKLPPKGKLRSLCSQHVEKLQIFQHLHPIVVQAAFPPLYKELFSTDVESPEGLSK
#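 Stable Schneider cell line, Gal4 DNA-binding domain fused to ROR gamma, UAS-luciferase. Cmpd 1 hr RT → CuSO4 700 uM final → 20 hr RT → luciferase reagent 10 min → luminescence.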
# Tau fluor cs – Counterscreen qHTS for Inhibitors of Tau Fibril Formation, Fluorescence Polarization. AID 1463, 2008. actives 0.93% (n = 280,000). tau K18 P301L Alexa594 fluorescence, heparin fibrillization. Potency, µM (titrated, usually from 57.7 µM), inactives show at the top dose activity change, negative = decrease; further: nearly all actives have a fitted effect of over 55% in size
#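 Human K18 P301L tau (15 uM unlabeled plus 0.24 uM Alexa 594-labeled, final) in 100 mM sodium acetate pH 7 was mixed with compound and 20 uM heparin and incubated 6 hr at 37 C.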
# Tau ThT inhib – qHTS for Inhibitors of Tau Fibril Formation, Thioflavin T Binding; Microtubule-associated protein tau (Homo sapiens), P10636; recombinant tau K18 P301L (four-repeat tau fragment), heparin-induced fibrillization, ThT fluorescence; Potency, µM (top dose mostly 57.4 µM), inactives show at the highest dose activity, negative = inhibition, actives largely listed as inhibitors; actives 2.1% (n = 270,000); AID 1460, 2008; further: nearly all actives have a fitted effect of over 55% in size
#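 Tau K18 P301L fragment (15 uM unlabeled plus 0.24 uM Alexa 594-labeled) in 100 mM sodium acetate pH 7 with compound, fibrillization induced by 20 uM heparin for 6 hr at 37 C. Thioflavin T (30 uM) added, fluorescence read after 1 hr (ex 450, em 510 nm).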
# Starred values were filed as active, the others as inactive; ? = inconclusive; · = no result given; [ ] = remark or other dose. The call rests on the fitted dose curve; in most records, active means well fitted curve in the direction sought with a large enough effect; inconclusive means small, poorly fitted or top-dose-only effect, or another doubt; inactive means no such curve, though single readings can be large; an effect the other way counts as inactive or inconclusive. On the % scale 0 is the no-effect control and ±100 the full control effect; potency means the concentration at half of the fitted maximal effect.
SMILES,Tau FP inhib,VP16 counter,RORgamma inh,Tau fluor cs,Tau ThT inhib
COc1ccccc1-c1nc(=S)c(C(C)=O)c(C)[nH]1,5%,?,5.6µM*,-5%,-7%
Cc1ccc(C)n1-c1ccc(N(C)C)cc1,?,-16%[10 µM],5%,?,13µM*
COc1cccc(Nc2nc(-c3sc(NC(=O)CC(C)C)nc3C)cs2)c1,6%,18µM*,?,16µM*[quencher],16µM*
Cc1cccc(CC(=O)N2CC(=O)Nc3ccc(Br)cc3C2c2ccc(F)cc2)c1 (centres undefined),-11%,·,·,-25%,-16%
COc1ccc(CCn2c3c(c(=O)[nH]c2=O)C(NC(=O)c2ccccc2OC)(C(F)(F)F)C(=O)N3)cc1OC (centres undefined),-7%,·,·,-13%,-3%
COc1ccc(CNC(=S)NCc2ccc(OC)cc2)cc1,-10%,-8%[10 µM],13µM*,-17%,-9%
CCOC(=O)c1sc(NCCNc2nc(C)c(C(=O)OCC)s2)nc1C,1%,-9%,-2%,1%,-7%
O=C(O)C/C(=C\c1cccc(NC(=O)c2ccccc2Cl)c1)c1nc2ccccc2s1,0%,6%,-37%,-11%,?
Cc1ccnc(Sc2ncccc2[N+](=O)[O-])n1,-2%,2%,-1%,-15%,-11%
O=C(CSc1nc(=O)n(Cc2ccccn2)c2c1CCC2)Nc1ccccc1,-12%,·,·,-8%,-12%
Cc1nc(NC2CCCCC2)c2nc(-c3ccccc3)n(CCCN3CCOCC3)c2n1,-11%,6%,-18%,-14%,-14%
S=C(NCCc1ccccc1)Nc1cccc2cnccc12,-11%,4.5µM*,5µM*,-13%,?
Nc1ccc(O)c2c1C(=O)c1ccccc1C2=O,5%,-7%,5%,-2%,1%
CC1(C)CN=C(N(C(=O)Nc2ccccc2)c2ccccc2F)S1,2%,27%,-1%,2%,8%
COc1ccc(C(=O)NC(=S)Nc2ccc([N+](=O)[O-])cc2C)cc1OC,-4%,?,16µM*,-22%,?
O=[N+]([O-])c1ccc(NNC(=S)Nc2ccc(F)cc2)cc1,2%,11µM*,?,?,13µM*
CC(C)c1ccc(NC(=O)C2CCCN(S(=O)(=O)c3ccc4[nH]c(=O)oc4c3)C2)cc1 (centres undefined),-12%,·,·,-20%,3%
CCc1cc(-c2n[nH]c(C)c2Oc2ccc(C(C)C)cc2)c(O)cc1O,?,?,7.1µM*,7.1µM*[quencher],28µM*
COC(=O)c1ccc(CN2C(=O)C3CCCCC3C2=O)o1 (centres undefined),-4%[2.34 µM],4.5µM*,2.8µM*,3%,-16%
COc1ccc(CNC(=S)NC(C)CCc2ccccc2)cc1 (centres undefined),-9%,14µM*,3.2µM*,-28%,-2%
CCOC(=O)C1=C(C)NC(SCc2cc(=O)[nH][nH]2)=C(C#N)C1c1cccs1 (centres undefined),?,14%,-7%,?,13µM*
O=C(N/N=C/c1ccc(O)cc1)c1cncc(Br)c1,·,-3%,-16%,·,·
Oc1ccccc1Nc1nc(NCc2ccco2)c2ccccc2n1,-10%,-25%,?,18µM*[quencher],?
CCOC(=O)c1cnc(-n2nc(C)cc2C)nc1Nc1ccc(OC)cc1,9%,2.5µM*,1.6µM*,-9%,-19%
CCCCc1cc(=O)oc2c(C)c(OCC(=O)NCC3CCC(C(=O)O)CC3)ccc12 (centres undefined),·,2%,10%,·,·
COc1cccc(-c2csc(N3CCN(C(=S)Nc4ccccc4OC)CC3)n2)c1,8%,?,7.9µM*,?,?
CC(C)c1ccc(S(=O)(=O)/N=C2/C=CC(=O)c3ccccc32)cc1,?,18µM*,?,?,28µM*
Cc1cc2c([nH]c3ccccc32)c2c1OC(C)(C)C=C2,10%,3%,-19%,14µM*[quencher],?
O=C(c1cc(COc2ccc3ncccc3c2)on1)N1CCC(O)CC1,8%,4%,?,7%,0%
